# Compounds with a hit are over-represented: about 1.6% of the library has one in this group of screens.
# HSV augment: enhancers of HSV replication in host cells, fold increase, host cell viability | HSV replication augmentation in cells | maximum fold increase | 220,000 tested, 0.005% active; in the data active means maximum fold increase above about 1.5; inconclusive means no clear call, values can overlap the other calls; tested in PC3 cells
# Wee1 degr inh: Wee1 degradation inhibitors, primary screen, cell-based, HeLa, Wee1K328M-luciferase, luminescence. 220,000 tested, 1.2% active. reporter increase, % at 5 µM. Wee1-like protein kinase (Homo sapiens), P30291. HeLa Luc-Wee1K328M stability; 100% = proteasome inhibitor MG132 effect. AID 1321, 2008;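 active means activation above the mean of all tested compounds plus 3 SD, set per screening run, cut at about 8.8% in these data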;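 further: cells exposed to compound for 20 h before luminescence read; 0% = DMSO alone and 100% = MG132 at 30 µM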
# Target sequence (P30291 whole entry K328M): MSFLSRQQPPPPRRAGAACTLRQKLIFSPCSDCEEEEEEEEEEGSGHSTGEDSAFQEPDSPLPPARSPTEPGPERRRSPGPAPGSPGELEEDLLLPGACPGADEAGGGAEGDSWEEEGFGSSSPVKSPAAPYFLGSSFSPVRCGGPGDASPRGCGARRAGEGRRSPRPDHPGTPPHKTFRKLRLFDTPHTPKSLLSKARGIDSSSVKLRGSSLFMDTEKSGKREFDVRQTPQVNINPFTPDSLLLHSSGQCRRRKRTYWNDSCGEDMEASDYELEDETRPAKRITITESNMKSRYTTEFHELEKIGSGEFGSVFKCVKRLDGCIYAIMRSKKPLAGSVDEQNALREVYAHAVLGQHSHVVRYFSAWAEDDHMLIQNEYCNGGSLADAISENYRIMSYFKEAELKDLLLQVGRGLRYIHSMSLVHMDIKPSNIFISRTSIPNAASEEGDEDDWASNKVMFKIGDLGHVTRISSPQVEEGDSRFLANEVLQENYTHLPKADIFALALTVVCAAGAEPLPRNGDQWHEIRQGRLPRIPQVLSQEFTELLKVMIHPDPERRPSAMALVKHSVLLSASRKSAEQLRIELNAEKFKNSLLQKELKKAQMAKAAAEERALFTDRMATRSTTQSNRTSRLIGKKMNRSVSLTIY
# Redox H2O2 prof: compounds producing H2O2 with reducing agent – biochemical, NIH compound library profiling, artefact control for MLSCN library redox annotation, primary screen; DTT-dependent redox cycling H2O2, phenol red/HRP absorbance; 100% = 100 µM peroxide control, 0% = buffer; activation, % at 10 µM; 200,000 tested, 0.03% active;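 active means activation of at least 50% relative to the plate's high and low controls in the primary single-dose screen; inactive means activation below 50%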;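 further: compound incubated with DTT at 0.8 mM final as the reducing agent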
# p97 inhibitor: inhibitors of human p97 ATPase, primary screen, biochemical; Transitional endoplasmic reticulum ATPase (Homo sapiens), P55072; recombinant p97 ATPase, Kinase-Glo ATP luminescence, 3 h; inhibition, % at 8 µM; 220,000 tested, 0.42% active; AID 1481, 2009; in the data active means inhibition above about 15%;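 further: 0% = DMSO vehicle and 100% = wells lacking enzyme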
# Hsp70 activator: Hsp70 transcriptional activators, primary screen, cell-based, HeLa, Hsp70 promoter luciferase, luminescence, 10 µM | activation, % at 10 µM | AID 1203, 2008 | 200,000 tested, 0.04% active | HeLa Hsp70 promoter luciferase reporter; scaled: vehicle 0, proteasome-inhibitor control 100%;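 active means activation above the mean across all tested compounds plus 3 SD, cutoff set per campaign, cut at about 5.5% in these data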;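 further: 100% = MG132 at 30 µM as the positive control and 0% = DMSO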
# p97 confirm: p97 ATPase inhibitors, retest, confirmation, biochemical; shares compounds with p97 inhibitor; recombinant p97 ATPase, Kinase-Glo ATP luminescence; inhibition, % at 8 µM; 760 tested, 44% active;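 active means percent inhibition of p97 ATPase above a set limit, the primary screen's mean plus 3 SD, cut at about 15% in these data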;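 further: 0% = DMSO wells and 100% = wells lacking p97 protein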
# * hit, by the source's call; i = inactive; ? = inconclusive; / = not tested or not shown.
SMILES,HSV augment,Wee1 degr inh,Redox H2O2 prof,p97 inhibitor,Hsp70 activator,p97 confirm
O=C(Nc1cccc(NC(=O)c2cccs2)c1)c1ccc([N+](=O)[O-])o1,i,0.3,/,18.3*,/,24.8*
Cc1nc(S/C(=C\c2ccc(-c3ccc(C(=O)O)c(Cl)c3)o2)C(=O)O)n[nH]1,?,1.2,/,52.5*,/,44.1*
CS(=O)(=O)N(CC(=O)NCCc1ccccc1)c1cccc([N+](=O)[O-])c1,i,2.9,-0.2,17.7*,-0.4,5.0
CCc1[nH]nc2c1C(C(C)C)C(C#N)=C(N)O2 (configuration not stated),i,/,/,/,/,/
Cn1c(-c2sccc2OCc2ccc(Cl)cc2Cl)n[nH]c1=S,i,-0.9,-2.6,-3.1,-0.2,/
COc1cccc(NC(=O)Nc2ccc(CC(=O)O)cc2)c1,i,0.7,-2.5,-6.3,0.2,/
Cc1ccc(SC/C(O)=C(\C#N)c2nc3ccccc3s2)cc1,i,2.8,-0.8,20.8*,-0.4,39.4*
O=C(NNC(=O)c1cc2cc(Br)ccc2oc1=O)c1ccc(O)cc1O,i,6.1,-1.2,18.6*,0.1,24.4*
O=C(NNc1c2ccccc2nc2ccccc12)c1ccc(O)cc1O,/,1.1,-3.9,34.7*,-0.1,38.0*
O=C(O)c1cccc(NN=C2c3ccccc3-c3ccccc32)c1,i,-1.6,0.6,37.9*,-0.1,45.3*
Cc1ccc(S(=O)(=O)N2CCOCC2)cc1C(=O)Nc1ccc(-c2cn3ccsc3n2)cc1,i,1.0,-2.4,17.3*,-0.1,21.3*
CCOC(=O)c1c(C)[nH]c(C)c1C(=O)CN1C(=O)NC2(CCC(C)CC2)C1=O (configuration not stated),i,-1.9,0.1,-0.4,-0.6,/
COCCOC(=O)C(CC(=O)O)NCc1ccco1 (configuration not stated),i,1.7,/,15.5*,/,2.3
CC(NC(=O)CC(c1ccccc1)c1cc(Cl)ccc1O)c1ccccc1 (configuration not stated),i,6.2,0.6,15.3*,-0.4,5.5
Cc1ccc2nc(/C(C#N)=C\c3ccc([N+](=O)[O-])o3)[nH]c2c1,/,1.0,-8.0,15.8*,-0.4,32.0*
CC1=NNC(=O)C1CCC(=O)N/N=C/c1c(Cl)cccc1Cl (configuration not stated),i,4.6,-0.3,0.1,-0.1,/
CCCCCC(=O)NN=C1CCN(Cc2ccccc2)CC1,i,-0.7,-0.2,3.9,-0.4,/
CC(=O)Nc1ccc2cc3ccc(NC(C)=O)cc3nc2c1,?,-1.6,/,34.2*,/,24.0*
COc1ccc(-c2c(C)c3ccc(OCC(C)=O)cc3oc2=O)cc1,i,3.9,1.1,-1.3,0.0,/
Cc1ccccc1CS(=O)(=O)Cc1ccc(C(=O)NCc2ccco2)o1,/,0.4,-0.4,1.0,0.0,/
Nc1c(C(=O)NCc2ccccc2)c2nc3ccccc3nc2n1CCCN1CCOCC1,i,-0.1,0.6,-3.6,-0.3,/
OC(CNCCC1C=Nc2ccccc21)Cn1c2ccc(Cl)cc2c2cc(Cl)ccc21 (configuration not stated),i,-0.9,1.7,26.2*,0.0,25.7*
CC1CCCN(c2nc3ccccc3nc2C(C#N)S(=O)(=O)c2cccs2)C1 (configuration not stated),i,1.6,0.3,4.4,-0.4,/
O=C(OCC(=O)c1c[nH]c2ccccc12)c1ccc([N+](=O)[O-])s1,i,-1.3,-0.1,31.2*,-0.1,40.1*
CCOC(=O)c1cc(CC)sc1/N=C/C1C(=O)CCCC1=O,i,-1.5,-2.6,-1.8,-0.2,/
SMILES,HSV augment,Wee1 degr inh,Redox H2O2 prof,p97 inhibitor,Hsp70 activator,p97 confirm
c1ccc(-n2cnnc2SCc2cn3ccccc3n2)cc1,i,0.2,-0.4,1.1,0.1,/
Cc1nnc(N/N=C\c2ccc(-c3ccccc3[N+](=O)[O-])o2)n1N,i,-2.6,-0.4,17.2*,-0.1,5.9
NC(=O)C(=CNc1nc(-c2ccc(Cl)c(Cl)c2)cs1)C(N)=O,i,5.0,/,26.4*,/,18.9*
COc1cc(/C=N/NC(=O)Cn2cnc3ccccc3c2=O)ccc1O,i,-2.5,/,4.4,/,/
CCN1C/C(=C\c2cccc(C)c2)c2nc3ccccc3c(C(=O)O)c2C1,i,-0.9,1.6,-0.1,-0.3,/
O=C1NC(=O)/C(=C/c2cccc(O)c2)N1,i,1.0,/,19.1*,/,14.1
C=C1C2(C(=O)Nc3nccs3)CCC(C2)C1(C)C (configuration not stated),i,-0.5,-0.6,37.1*,-0.3,5.9
CCC(=O)Nc1ccc(S(=O)(=O)N2CCOCC2)cc1,i,-2.1,0.6,3.0,0.0,/
COc1ccc(-n2c(NC(=O)c3ccco3)c(C#N)c3nc4ccccc4nc32)cc1,i,1.9,-0.5,31.7*,-0.3,29.0*
Cc1cc2c(c(N)n1)c(=O)oc1ccccc12,i,-0.3,1.7,-1.6,-0.4,/
OC1CCCN(Cc2ccc3ccc4cccc5ccc2c3c45)C1 (configuration not stated),i,1.1,-4.6,-2.4,0.0,/
Cc1nc(C(F)(F)F)c(C(=O)N/N=C(\N)c2cccnc2)s1,i,-3.8,-1.4,5.7,-0.2,/
Nc1c(C(=O)NCc2ccco2)c2nc3ccccc3nc2n1CCc1ccccc1,i,-1.6,1.0,18.1*,-0.3,7.2
COc1ccc(-c2cc(=O)[nH][nH]2)cc1,i,-0.8,-0.4,-3.0,-0.2,/
CCOc1ccc(CCNc2nc3ccccc3n3cnnc23)cc1OCC,i,0.2,/,-6.8,/,/
COc1cccc(C(=O)NNC(=O)Cc2ccc(Cl)cc2)c1,i,-0.6,0.2,4.0,-0.1,/
CCn1c2ccccc2c2cc(NC(=O)CSc3nnc(-c4cccc(C)c4)o3)ccc21,i,-0.7,0.2,15.3*,-0.3,23.7*
CC(C)CC(=O)Nc1ccc(-c2nc3ccccc3c(=O)o2)cc1,i,0.8,-0.3,-7.1,-0.5,/
COc1ccc([N+](=O)[O-])c(S(=O)(=O)c2ccccc2)n1,i,-0.3,/,15.0*,/,17.2*
O=C(c1cccs1)N1CCN=C1SCc1ccc(F)cc1,i,-2.4,/,3.4,/,/
COc1ccc2c(C(=O)CCl)c[nH]c2c1,i,1.3,/,35.6*,/,42.8*
